Assay outcomes deposited in PubChem by National Center for Advancing Translational Sciences (NCATS).
Most compounds without a hit are left out; they make up all but 2.8% or so of the library.
GLP-1R agonist: activates the human GLP-1 receptor. P43220. HEK293 GLP-1R CRE-luciferase, luminescence, 4-6 h; cells express a hypersensitive GLP-1R form. Potency, µM (highest dose often 45.6 µM), inactives show top-dose activation, usual class: activators. actives 0.007% (n = 380,000). AID 624172; further: % of control where 0% means no effect
Target sequence (P43220 whole entry, looked up): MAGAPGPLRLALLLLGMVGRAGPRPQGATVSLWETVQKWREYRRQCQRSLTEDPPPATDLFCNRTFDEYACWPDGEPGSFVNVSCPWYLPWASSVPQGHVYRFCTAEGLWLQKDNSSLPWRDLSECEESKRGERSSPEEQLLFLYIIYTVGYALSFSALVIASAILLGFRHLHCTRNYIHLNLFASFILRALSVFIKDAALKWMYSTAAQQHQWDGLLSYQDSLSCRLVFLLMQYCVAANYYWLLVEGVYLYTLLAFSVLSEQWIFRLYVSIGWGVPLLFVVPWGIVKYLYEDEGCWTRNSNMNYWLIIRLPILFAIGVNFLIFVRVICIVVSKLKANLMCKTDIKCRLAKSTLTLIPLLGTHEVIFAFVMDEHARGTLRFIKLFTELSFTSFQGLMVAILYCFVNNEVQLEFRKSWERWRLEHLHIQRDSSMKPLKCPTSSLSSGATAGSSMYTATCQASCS
GLP-1R inv ag: acts as inverse agonist at human GLP-1 receptor. actives 1.6% (n = 410,000). P43220. HEK293 GLP-1R CRE-luciferase, luminescence, 24 h; GLP-1R form is constitutively active. Potency, µM (series often up to 38.3 µM), for the others: at the highest dose activity change, negative = inhibition, actives largely listed as inhibitors; further: on the % scale 0 is the no-effect control and ±100 the full control effect; nearly all actives have a fitted effect of over 55% in size
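HEK293 cells stably co-expressing a cAMP-responsive luciferase reporter and constitutively active GLP-1R were seeded, incubated 12 h, then exposed to compounds for 24 h at 37 C. Luminescence was read 12 min after detection reagent; inverse agonists lower signal.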
HEK293 tox: cytotoxicity in counter-screen for GLP-1R inverse agonists | HEK293 cAMP-luciferase reporter cells, luminescence, 24 h | Potency, µM (highest dose often 38.3 µM), without a hit: at the highest dose activity change, negative = inhibition, usual class: inhibitors | actives 0.13% (n = 410,000);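 further: loss of luciferase light is scored as toxicity; on the % scale 0 is the no-effect control and ±100 the full control effect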
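Here, cytotoxicity is scored as loss of luminescence. The MLSMR collection was tested on cells seeded in medium containing 10% Nu serum, with a 24 hr compound exposure preceded by 12 hours of culture.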
BRCA1 expr act: BRCA1 expression activation; actives 1.1% (n = 380,000); Potency, µM (doses to about 46.1 µM), for inactives: top-dose activation, hits mostly activators; MCF7-BRCA1-FFLuc reporter, luminescence, 48 h; response scale: scaled: vehicle 0%, 10 µM genistein 100%; further: nearly all actives have a fitted effect of over 80% in size
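48 h compound treatment of MCF7-BRCA1-FFLuc cells (phenol-red free MEM, 37 °C), then 15 min with luciferase substrate and luminescence imaging.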
Mito fusion act: inhibitors of mitochondrial division or activators of mitochondrial fusion. actives 0.23% (n = 320,000). AID 485298. S. cerevisiae fusion-defective mutant growth rescue, CellTiterGlo 48 h. Potency, µM (series often up to 46.1 µM), for inactives: at the top dose growth rescue (activation), usual class: activators; further: % of control where 0% means no effect; nearly all actives have a fitted effect of over 45% in size
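Growth-rescue viability read-out: after 48 h at the non-permissive 37C in glycerol/ethanol YPEG, yeast mitochondrial fusion mutants are measured by CellTiterGlo luminescence; compounds (23 nl pinned per well) restoring growth score as division inhibitors or fusion activators.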
* marks the source's active call; other numbers are inactive results. The call rests on the fitted dose curve; in most records, active means well fitted curve in the direction sought with a large enough effect; inconclusive means small, poorly fitted or top-dose-only effect, or another doubt; inactive means no such curve, though single readings can be large; an effect the other way counts as inactive or inconclusive. Potency means the concentration at half of the fitted maximal effect.

Results for CCOc1ccc(CNC(=O)c2oc3c(c2C)-c2nn(Cc4cccc(Cl)c4)cc2CC3)cc1 ?
GLP-1R inv ag: 11µM*; HEK293 tox: -11%

Results for Cc1ccc(SCc2nc(N)nc(Nc3ccccc3C)n2)c(C)c1 ?
GLP-1R agonist: 3%; GLP-1R inv ag: inconclusive; HEK293 tox: 3%; BRCA1 expr act: 23%; Mito fusion act: 19%

How did Cc1cc(Nc2ccccc2)nc(NCc2ccccc2)n1 do in these assays?
GLP-1R agonist: 15%; GLP-1R inv ag: 8.9µM*; HEK293 tox: inconclusive; BRCA1 expr act: -64%; Mito fusion act: 13%

How did CCOC(=O)N1CCC(N(CCN(C)C)C(=S)Nc2cc(Cl)ccc2C)CC1 do in these assays?
GLP-1R agonist: 11%; GLP-1R inv ag: 5.6µM*; HEK293 tox: inconclusive; BRCA1 expr act: -76%; Mito fusion act: -2%

How did Cc1cccc(NC(=O)C2CCN(S(=O)(=O)c3c(C)nn(C)c3C)CC2)n1 do in these assays?
GLP-1R agonist: -3%; GLP-1R inv ag: 12%; HEK293 tox: -14%; BRCA1 expr act: -32%; Mito fusion act: -2%

How did CN(CCc1ccccc1)C(=O)c1ccc(NC(=O)Cc2ccc(NC(=O)C3CCCN(C(=O)C4CCC4)C3)cc2)cc1 (centres undefined) do in these assays?
GLP-1R agonist: 6%; GLP-1R inv ag: -25%; HEK293 tox: -1%; BRCA1 expr act: 0%

What do the screens show for `Cc1cc(C)cc(NC(=O)C2CCC(CNC(=O)[C@@H]3Cc4ccccc4CN3)CC2)c1` (some centres undefined)?
GLP-1R agonist: -1%; GLP-1R inv ag: inconclusive; HEK293 tox: -18%; BRCA1 expr act: 17%; Mito fusion act: -12%

How did Oc1[nH]c2ccccc2c1N=Nc1ccccn1 do in these assays?
GLP-1R agonist: 1%; GLP-1R inv ag: 2%; HEK293 tox: 0%; BRCA1 expr act: -45%

How did COc1cccc(OC)c1C(=O)OCC(=O)NCC(C)C do in these assays?
GLP-1R agonist: 9%; GLP-1R inv ag: 24%; HEK293 tox: -3%; BRCA1 expr act: -5%; Mito fusion act: 20%

How did Cc1cc(OCc2cc(C(=O)N(C)C3CCOC3)no2)cc(C)c1Cl (centres undefined) do in these assays?
GLP-1R agonist: 0%; GLP-1R inv ag: inconclusive; HEK293 tox: -9%; BRCA1 expr act: 2.8µM*; Mito fusion act: -2%

What do the screens show for `CCOC(=O)/C(=N\Nc1cc(Cl)ccc1Cl)N1CCOCC1`?
GLP-1R agonist: 11%; GLP-1R inv ag: -17%; HEK293 tox: -3%; BRCA1 expr act: 8%; Mito fusion act: -2%

How did COC(=O)c1[nH]c2ccc(C)cc2c1NC(=O)CN1CCC(C)CC1 do in these assays?
GLP-1R agonist: -6%; GLP-1R inv ag: 6.3µM*; HEK293 tox: -19%; BRCA1 expr act: -29%; Mito fusion act: 9%

Results for COc1ccc2nc(-c3ccccc3)[nH]c2c1 ?
GLP-1R agonist: 1%; GLP-1R inv ag: 0%; HEK293 tox: -24%; BRCA1 expr act: inconclusive; Mito fusion act: 4%

How did CC(C)Oc1ccc(C(=O)NC2(C(F)(F)F)NC(=O)N(CCCc3ccccc3)C2=O)cc1 (centres undefined) do in these assays?
GLP-1R agonist: -5%; GLP-1R inv ag: inconclusive; HEK293 tox: -16%; BRCA1 expr act: -57%; Mito fusion act: 20µM*

What do the screens show for `COc1ccc(Cl)cc1NC(=O)c1cc(-c2ccccc2O)n[nH]1`?
GLP-1R agonist: -4%; GLP-1R inv ag: -20%; HEK293 tox: 15%; BRCA1 expr act: -66%; Mito fusion act: 6.3µM*

Results for CCC(=NNC(=O)c1ccc2c(c1)nc(C)n2CC)c1cc(F)ccc1O ?
GLP-1R agonist: 8%; GLP-1R inv ag: inconclusive; HEK293 tox: inconclusive; BRCA1 expr act: -97%

Results for Cc1cccc(NC(=S)N/N=C2\CC(C)(C)Oc3ccc(O)cc32)c1 ?
GLP-1R agonist: 13%; GLP-1R inv ag: inconclusive; HEK293 tox: inconclusive; BRCA1 expr act: -46%; Mito fusion act: -7%

How did COc1cc(/C=N/Nc2nncc3ccccc23)cc(OC)c1OC do in these assays?
GLP-1R agonist: 0%; GLP-1R inv ag: 7%; HEK293 tox: inconclusive; BRCA1 expr act: 7.1µM*; Mito fusion act: 4%
